Compound activity (PubChem BioAssay)
A selection: hits, their analogues and other compounds. The true share with any hit is near 5.7%.
hgDAF-12 ag: H. glycines DAF-12 receptor agonists, primary screen, cell-based, luminescence, HEK293, GAL4 fusion, UAS-luciferase | activation, % at 6.8 µM | HEK293 GAL4-hgDAF12 UAS-luciferase reporter, agonist luminescence; normalized to butyrate control | hit rate 1.8% among 370,000 | Nuclear hormone receptor DAF-12 (Heterodera glycines), GAL4 fusion;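 active = activation above a cutoff set at the mean of all screened compounds plus 3 SD, cut at about 10% in these data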;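 also: 0% = DMSO wells and 100% = sodium butyrate wells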
hcDAF12 agonist: H. contortus DAF-12 nuclear receptor activators, primary screen, cell-based, luminescence, HEK293, lit1-tk-luc reporter; HEK293 hcDAF-12 lit1-tk-luc reporter; 0% DMSO, 100% Δ7-dafachronic acid; activation, % at 6.8 µM; hit rate 1.4% among 370,000; AID 652067, 2013;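 active = activation above the mean of all tested compounds plus 3 SD, cut at about 5.5% in these data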;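 also: 100% = response to 3 µM Δ7-dafachronic acid high control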
DAX1 inh-1: DAX1 (NR0B1) inhibitors on StAR promoter, primary screen, cell-based, luminescence, SF-1 (NR5A1), full-length DAX-1. AID 652010, 2013. HEK293T StAR-luciferase reporter, SF-1/DAX-1 repression relief. inhibition, % at 6.8 µM. hit rate 1.1% among 370,000;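 active = inhibition above the mean over all tested compounds plus 3 SD, cut at about 3.6% in these data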;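 also: 0% = DAX-1 cells with DMSO and 100% = cells lacking DAX-1 with DMSO; higher inhibition means more luminescence from relief of DAX-1 repression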
ssDAF-12 act: S. stercoralis DAF-12 nuclear receptor activators, primary screen, cell-based, luminescence, HEK293, GRIP1 co-expression, lit1-tk-luc; Nuclear hormone receptor DAF-12 (Strongyloides stercoralis); activation, % at 6.8 µM; hit rate 1% among 370,000; HEK293 ssDAF-12/GRIP1 lit1-tk-luc reporter; % of 3 µM dafachronic acid response;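 active = activation above the mean over all tested compounds plus 3 SD, cut at about 0.9% in these data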;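 also: 0% = DMSO-only wells and 100% = 3 µM delta7-dafachronic acid wells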
DAX1 inh-2: DAX1 (NR0B1) inhibitors, primary screen, cell-based, HEK293, Gal4-DAX1, luciferase luminescence | hit rate 0.99% among 340,000 | HEK293 Gal4-DAX1 luciferase reporter | inhibition, % at 6.75 µM;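 active = inhibition above the mean over all tested compounds plus 3 SD, cut at about 4.2% in these data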;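 also: 0% = DAX1-transfected cells with DMSO and 100% = empty-vector control cells with DMSO; inhibition shows as a rise in luminescence from relieved DAX1 repression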
Target sequence (P51843 207-470 limits assumed): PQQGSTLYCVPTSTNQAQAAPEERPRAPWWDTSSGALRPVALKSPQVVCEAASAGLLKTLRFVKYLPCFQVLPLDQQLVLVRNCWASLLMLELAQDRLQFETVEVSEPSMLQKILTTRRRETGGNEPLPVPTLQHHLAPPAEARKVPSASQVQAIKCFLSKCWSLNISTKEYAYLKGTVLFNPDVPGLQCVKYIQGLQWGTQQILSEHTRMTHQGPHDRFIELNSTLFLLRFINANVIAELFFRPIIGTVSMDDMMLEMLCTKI
AHR act: AHR activators, primary screen, cell-based, luminescence, luciferase reporter, human; AHR-responsive luciferase reporter cells; Aryl hydrocarbon receptor (Homo sapiens), P35869; activation, % at 5 µM; hit rate 2.5% among 320,000; in the data active = activation above about 47%;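 also: 0% = vehicle wells and 100% = reference agonist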
LXR ag: LXR agonists, Gal4 luciferase reporter, confirmation, counter-screen for hcDAF-12 agonist project, cell-based, luminescence, HEK293, H. contortus campaign | AID 743027, 2013 | activation, % at 6.8 µM | 3,400 tested, under 10 active | HEK293 Gal4-LXR tk-luc reporter, 24 h; normalized: DMSO 0%, positive control 100% | shares compounds with hcDAF12 agonist;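 active = mean percent activation of the reporter above a cutoff set as the average over tested compounds plus their standard deviation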
Target sequence (P55055 whole entry, looked up, the tested form may be a part): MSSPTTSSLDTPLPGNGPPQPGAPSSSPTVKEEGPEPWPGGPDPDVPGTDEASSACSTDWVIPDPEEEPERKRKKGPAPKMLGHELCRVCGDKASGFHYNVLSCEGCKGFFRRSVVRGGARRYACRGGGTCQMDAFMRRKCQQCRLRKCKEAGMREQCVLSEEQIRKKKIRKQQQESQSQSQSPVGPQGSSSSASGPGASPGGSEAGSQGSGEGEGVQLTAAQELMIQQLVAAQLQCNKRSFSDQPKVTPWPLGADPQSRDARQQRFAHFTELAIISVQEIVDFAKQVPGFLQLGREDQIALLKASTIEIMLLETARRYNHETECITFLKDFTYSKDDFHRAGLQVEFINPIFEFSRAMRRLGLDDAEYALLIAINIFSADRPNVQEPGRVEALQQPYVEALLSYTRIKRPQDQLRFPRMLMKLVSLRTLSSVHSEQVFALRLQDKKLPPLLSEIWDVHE
hcDAF12 ag: H. contortus DAF-12 receptor agonists, confirmation, cell-based, luminescence, HEK293, lit1-tk-luc, triplicate | shares compounds with hcDAF12 agonist | HEK293 hcDAF-12 lit1-tk-luc reporter; % of Δ7-dafachronic acid response | activation, % at 6.8 µM | hit rate 61% among 3,400;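 active = mean activation across triplicate tests above the threshold derived from the earlier primary screen, cut at about 5.5% in these data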;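 also: 0% = DMSO only wells and 100% = 3 µM Δ7-dafachronic acid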
Starred values were filed as active, the others as inactive; . = no result shown.

SMILES | hgDAF-12 ag | hcDAF12 agonist | DAX1 inh-1 | ssDAF-12 act | DAX1 inh-2 | AHR act | LXR ag | hcDAF12 ag
O=C(/C=C/c1ccccc1[N+](=O)[O-])NCCc1ccc(F)cc1 | 5.7 | -1.9 | -0.2 | -0.3 | 0.5 | 5.0 | . | .
Cc1nc(NC(=O)c2cccnc2Cl)sc1C | 9.1 | 8.5* | 1.4 | 0.7 | 3.1 | 14.0 | 0.7 | 5.1
COc1ccc2nc(N3C(=O)CNC3=S)sc2c1 | 8.4 | 8.4* | 1.0 | -0.3 | 3.1 | 2.1 | 0.7 | 4.8
CCCCCCOc1ccc(C(CC(=O)NC)C(=O)O)cc1 (stereo not given) | -1.2 | 0.2 | 0.8 | -0.8 | -1.6 | -0.3 | . | .
O=C(NC(=S)Nc1nc2ccccc2s1)c1cccs1 | 8.7 | 13.1* | 2.4 | 0.8 | 5.1* | 72.1* | 1.2 | 16.6*
CCc1ccc(CN(C)C(=O)c2cc(COc3ccc(OC)cc3Cl)on2)nc1 | 5.2 | 1.6 | 2.8 | -0.3 | 1.1 | 4.4 | . | .
COc1cccc(NC(=O)c2cc3ccccc3oc2=O)c1 | 13.2* | 7.2* | 2.6 | -0.1 | 3.1 | 5.4 | 1.2 | 8.7*
O=C(CCCCCn1c(=S)[nH]c2cc3c(cc2c1=O)OCO3)N1CCN(c2ccccc2)CC1 | 2.4 | 6.8* | -0.7 | -1.2 | 0.4 | 2.1 | -0.4 | -1.2
Brc1ccc(-c2nc(-c3ccccn3)no2)o1 | 5.4 | 8.0* | 0.7 | -0.1 | -2.9 | 50.8* | 1.2 | 10.8*
O=C1CCCN1CCCNc1ncnc2c1[nH]c1ccc(Cl)cc12 | -1.2 | -0.9 | 0.1 | -0.7 | -1.1 | 34.3 | . | .
Cc1ccc(NCC(=O)c2ccccc2)cc1Cl | 2.0 | 7.7* | -0.3 | -0.1 | 0.7 | -2.9 | -0.1 | 3.3
O=C(Nc1nccc(-c2cccs2)n1)c1cccs1 | 6.6 | 7.1* | 0.3 | 0.5 | 2.6 | 48.1* | 0.3 | 6.8*
CCc1ccc2oc(-c3cc(N)ccc3Cl)nc2c1 | 9.2 | 14.1* | 2.2 | 1.3* | 1.5 | 49.3* | 0.8 | 9.8*
O=C(CC(SCCO)c1ccc([N+](=O)[O-])cc1)c1ccco1 (stereo not given) | 0.4 | 7.1* | -1.4 | -1.8 | 0.1 | -0.2 | 0.1 | 1.2
COC(=O)c1ccc(CSc2nnc(C)n2N)o1 | 0.3 | 14.9* | 0.0 | -0.5 | 1.0 | 4.7 | -0.2 | -1.4
COCCn1c(C)cc(C(=O)COC(=O)c2ccc(-n3nc(C)cc3C)cc2)c1C | -2.8 | -0.7 | 0.8 | -0.8 | -0.8 | 5.2 | . | .
CCN1CCN(C(=O)c2ccc(N3CC4CC(C3)c3cccc(=O)n3C4)c([N+](=O)[O-])c2)CC1 (stereo not given) | 0.3 | -1.1 | -0.4 | -1.8 | 1.0 | -0.5 | . | .
COc1ccc(C2CC(c3cccs3)=Nc3ccccc3S2)cc1 (stereo not given) | 7.8 | 8.6* | 0.5 | 0.3 | 2.4 | 24.1 | 0.2 | 4.0
COc1ccc(/C=N/NC(=O)c2c(Br)cnn2C)c2ccccc12 | -0.5 | -2.8 | -0.9 | -1.0 | -0.9 | 4.8 | . | .
Cc1cc(C)c(C(=O)CSc2nnc(N)s2)cc1C | 2.1 | -0.2 | 0.6 | -1.8 | -0.9 | 10.1 | . | .
c1cncc(Nc2nc(-c3cccnc3)cs2)c1 | 6.9 | 7.2* | -0.9 | -1.1 | 1.5 | 50.2* | -0.1 | 2.2
O=C(CNC(=O)OCc1ccccc1)NC1CCCCCC1 | 4.2 | -1.7 | 1.1 | -0.9 | -0.5 | 0.2 | . | .
Cc1cccc(-c2ncc(CN3CCN(CC(C)C)C(CCO)C3)cn2)c1 (stereo not given) | -0.9 | 0.8 | 0.0 | -1.1 | 0.0 | 7.1 | . | .
COc1cccc(-c2nnc(Nc3nc4c(F)cccc4s3)o2)c1 | 9.2 | 8.3* | 3.0 | 0.4 | 0.5 | 64.4* | 0.3 | 6.8*
COc1ccccc1-n1c(C)c(C(=O)O)c2cc(OC)c3ccccc3c21 | -0.2 | -1.1 | 0.6 | -1.5 | 0.4 | 1.6 | . | .
SMILES | hgDAF-12 ag | hcDAF12 agonist | DAX1 inh-1 | ssDAF-12 act | DAX1 inh-2 | AHR act | LXR ag | hcDAF12 ag
CCc1noc(C)c1C(=O)Nc1nc2c(F)cc(F)cc2s1 | 2.2 | 10.6* | 0.1 | 0.0 | 0.3 | 61.0* | 0.2 | 3.8
Cc1csc(-c2ccc3cc(Cl)cc(Cl)c3n2)n1 | 2.0 | 10.1* | 1.3 | 0.4 | . | . | 0.6 | 11.1*
COc1ccc(COC(=O)CCc2c[nH]c3ccccc23)cc1F | -0.1 | 0.2 | -0.4 | -1.0 | 1.9 | 4.5 | . | .
CCCc1nc2c(C)cc(Br)cn2c1Cc1ccc(C)cc1 | 5.1 | 7.4* | 0.1 | -0.2 | . | . | 0.2 | 10.4*
Cc1ccc(NC(=O)C2COc3ccccc3O2)cc1 (stereo not given) | 12.0* | 6.6* | 1.8 | 0.5 | 2.3 | 6.7 | 1.1 | 7.7*
O=C(c1cc2cc(F)ccc2[nH]1)N1CCc2ccccc21 | 13.2* | 16.2* | 2.0 | 1.9* | 5.0* | . | 0.7 | 9.2*
O=C(CCN1CCN(c2ccccc2)CC1)Nc1cccc(Br)c1 | 0.0 | 6.8* | -0.1 | -0.5 | 0.6 | 0.2 | -0.2 | 0.7
Cc1c(C(=O)NC2CCN(Cc3ccccc3)C2)oc2c(Cl)cccc12 (stereo not given) | -0.9 | 7.0* | 0.3 | -0.6 | 0.1 | 20.2 | -0.3 | 2.1
C[C@H](NC(=O)c1ccco1)C(=O)NNC(=O)COc1cccc(C(F)(F)F)c1 | -2.5 | -0.5 | 0.8 | -1.2 | 0.3 | 0.5 | . | .
COCCn1c(C)cc(C(=O)CSc2nc3ccccc3o2)c1C | 10.1 | 8.4* | 2.2 | 0.0 | 1.5 | 12.0 | 0.9 | 4.0
Cc1ccc(C(=O)Nc2ccc(OCc3ccccc3)cc2)cc1[N+](=O)[O-] | 1.9 | -1.4 | -0.3 | -0.9 | 0.7 | -4.1 | . | .
COc1ccc(-c2nc3ccc(C)cn3c2Cc2ccsc2)cc1OC | 0.6 | 0.4 | 0.5 | -0.2 | . | . | . | .
CN(C)C=Nc1nc2c(Br)ccc(Br)c2cc1C(=O)NCC(C)(C)C | -3.3 | 0.4 | -1.1 | -0.2 | . | . | . | .
Cc1ccccc1OCC(=O)Nc1nnc(-c2ccco2)s1 | -3.1 | -0.5 | -0.3 | -0.6 | 0.9 | -6.9 | . | .
COc1ccc(NC(=O)CN(c2c(C)cccc2C)S(C)(=O)=O)cc1 | -2.7 | -1.0 | -0.1 | -1.6 | 0.0 | 4.2 | . | .
